Sampled rows, rich in hits. Any-hit rate of the full collection: about 14%.
AID923: qHTS Assay for Allosteric/Competitive Inhibitors of Caspase-1: Spectroscopic Profiling in AFC Spectral Region | compound fluorescence, AFC spectral region (405/520 nm) | Potency, µM (titrated, usually from 57.5 µM), most hits filed as activators | hit rate 1.1% among 75,000 | AID 923, 2007
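Titrations up to 57 uM read every 20 sec for 3 min (405/520 nm) with 50 nM caspase 1 and 5 uM Ac-WEHD-AFC, pH 7.5 HEPES buffer. Fluorescence-vs-time intercept gave baseline, scaled against on-plate AFC standard.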
HSD17B inh: HSD17B dehydrogenase inhibition. Potency, µM (highest dose often 57.1 µM), usual class: inhibitors. hit rate 7.6% among 75,000. AID 893. recombinant HSD17B10, NADH fluorescence kinetic. Q99714;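 also: the protocol describes HADH2 (HSD17B10) and not the HSD17B4 of the title; nearly all actives have a fitted effect of over 70% in size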
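20 nM HADH2, pH 9.0 Tris/Tween; cpd preinc 15 min RT; start w/ 1 mM NAD+ + 90 uM b-hydroxybutyryl-CoA; kinetic fluor ex360/em450 q30s x 4 min; delta last-first.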
4-MU autofl: compound fluoresces in the 4-MU spectral region; compound autofluorescence, 340/450 nm, 4-MU equivalents; active compounds read high; max dye-equivalent concentration, M; hit rate 11% among 59,000; AID 589; in the data active = max dye-equivalent concentration above about 10 nM; inconclusive = mostly about 1.1 nM to 9.6 nM
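Compounds in 100 mM Tris, pH 8.0, sat 15 min at room temperature before fluorescence was read at 340 nm excitation/450 nm emission; a per-plate six-point 4-MU standard curve converted signals to dye-equivalent concentration at each compound concentration.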
HADH2 inh: blocks human hydroxyacyl-CoA dehydrogenase type II; Potency, µM (top dose mostly 57.1 µM), usual class: inhibitors; hit rate 3.4% among 73,000; recombinant HADH2, NADH fluorescence, beta-hydroxybutyryl-CoA; also: nearly all actives have a fitted effect of over 60% in size
Target sequence (Q99714 whole entry, looked up, one chain of several): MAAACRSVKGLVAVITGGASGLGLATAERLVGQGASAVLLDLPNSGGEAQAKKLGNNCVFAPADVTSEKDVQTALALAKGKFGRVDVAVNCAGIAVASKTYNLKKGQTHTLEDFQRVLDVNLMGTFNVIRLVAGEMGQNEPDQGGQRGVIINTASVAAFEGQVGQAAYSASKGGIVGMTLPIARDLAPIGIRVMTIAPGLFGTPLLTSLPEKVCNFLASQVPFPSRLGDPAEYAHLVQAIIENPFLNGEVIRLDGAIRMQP
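E. coli-expressed His-tagged HADH2 tested at 20 nM in alkaline Tris buffer (pH 9.0); oxidation of 90 uM beta-hydroxybutyryl-CoA with 1 mM NAD+ tracked fluorimetrically for 4 min.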
CRE-bla Fsk: alters forskolin-stimulated CRE reporter signaling in CHO cells | hit rate 2.5% among 71,000 | CHO CRE-bla reporter (cAMP response element driving beta-lactamase), forskolin EC10, beta-lactamase ratio | Potency, µM (doses to about 38.2 µM), actives largely listed as activators; active = well fitted activation curve with a large enough effect in the signal ratio, with a control signal flat, not every such curve was filed as active; inconclusive = small, poorly fitted or top-dose-only effect, or effect the other way, or a change in a side signal; the % refers to the signal ratio
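Cells were plated overnight at 37 °C, exposed to compound titrations plus EC10 NKH 477 for 3 h, then given CCF4 dye for 2 h at room temperature. Blue/green (460/530 nm) ratio was converted to %Activity and AC50 values calculated.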
A350 fluor: compounds fluorescent in Alexa 350 spectral region. max dye-equivalent concentration, M. hit rate 11% among 59,000. Compound autofluorescence, 340/450 nm, Alexa 350 dye-equivalents; active compounds read high. AID 590; in the data active = max dye-equivalent concentration above about 10 nM; inconclusive = mostly about 1.1 nM to 9.6 nM
Large screens that a line does not name were inactive. Unless noted, calls follow the shape of the dose curve; as a rule, active = well fitted curve in the direction sought with a large enough effect; inconclusive = small, poorly fitted or top-dose-only effect, or another doubt; inactive = no such curve, though single readings can be large; an effect the other way counts as inactive or inconclusive.

Cc1ccc(C(=O)C2=C(O)C(=O)N(CCN3CCOCC3)C2c2ccccn2)o1 (stereo not given)	4-MU autofl 1.02e-08M, A350 fluor 1.24e-08M (no result: AID923, HSD17B inh, HADH2 inh, CRE-bla Fsk)
Cc1noc(C)c1C(=O)N1CCC[C@@]2(CCN(C(=O)NC(C)C)C2)C1	none
O=C(CN1C(=O)C2C3C=CC(C3)C2C1=O)Nc1ccc2nccnc2c1 (stereo not given)	HSD17B inh 31.6µM, HADH2 inh 20µM (no result: 4-MU autofl, A350 fluor)
c1ccc(-c2ccc(-c3ccc(C4=NCCN4)cc3)o2)cc1	AID923 inconclusive, HSD17B inh 3.16µM, 4-MU autofl 4.78e-07M, CRE-bla Fsk 0.501µM, A350 fluor 5.22e-07M
CCC1=C2CC[C@H]3C(=O)N(CC)C(=O)[C@H]3[C@H]2[C@@]2(C)C(=O)N(CC(=O)OC)C(=O)N2C1=O	none (no result: 4-MU autofl, HADH2 inh, CRE-bla Fsk, A350 fluor)
COc1ccc(-c2cn3cc(Cl)ccc3n2)cc1OC	HSD17B inh 25µM, 4-MU autofl 7.3e-08M, HADH2 inh inconclusive, CRE-bla Fsk inconclusive, A350 fluor 6.9e-08M
COc1ccc(-c2nc(C#N)c(NCc3ccccc3Cl)o2)cc1	HSD17B inh 25.1µM, HADH2 inh 31.6µM
Cn1c(C(=O)NCCCN2CCCCCC2)cc2c(=O)n(C)c3ccccc3c21	HSD17B inh 25µM, CRE-bla Fsk inconclusive (no result: 4-MU autofl, A350 fluor)
Cc1ccc(NC(=O)Cc2nc(CSc3nnc(-c4ccc5c(c4)OCO5)o3)cs2)cc1	none
CCOC(=O)N1CCC2(CC1)CC(=O)c1c(ccc3oc(C(=O)O)c(C)c13)O2	HSD17B inh 32µM, HADH2 inh 16µM (no result: 4-MU autofl, CRE-bla Fsk, A350 fluor)
Cn1nnnc1Sc1ncnc2scc(-c3ccc(F)cc3)c12	CRE-bla Fsk inconclusive
CC(C)CCOc1ccc(Cl)cc1CN1CCOCC1	A350 fluor inconclusive (no result: AID923, HSD17B inh, HADH2 inh, CRE-bla Fsk)
O=C(O)C1CC(=O)N(CCc2c[nH]c3ccccc23)C1 (stereo not given)	none
Cc1ccc(S(=O)(=O)N[C@H]2COC(=O)CC=C[C@@H](C)[C@H]3C=C[C@H](O)[C@@H](COC(=O)CC=C[C@H]2C)O3)cc1	none (no result: 4-MU autofl, CRE-bla Fsk, A350 fluor)
COc1nc(Cl)nc(Cl)c1Cl (tested in a mixture with another compound)	none
Cc1cc(=O)oc2c(O)c(O)ccc12	none (no result: 4-MU autofl, HADH2 inh, CRE-bla Fsk, A350 fluor)
CC1CCCCC1NC(=O)CSc1nnc(-c2ccccc2)n1N (stereo not given)	none
CCN(CCO)C[C@H]1CCC[C@H]2CCCC[C@@H]21	none
Cn1c2ccccc2c2c(C(=O)NCc3ccco3)cn(C3CCCCC3)c(=O)c21	HSD17B inh 12.6µM, 4-MU autofl 5.27e-08M, CRE-bla Fsk inconclusive, A350 fluor 4.83e-08M
CN1CCN(CCCCOc2ccc(F)cc2)CC1	none (no result: AID923, HSD17B inh, HADH2 inh, CRE-bla Fsk)
COc1cc(NC(=O)c2ccc(-c3ccc(Br)cc3)o2)ccc1NC(=O)C(C)C	4-MU autofl 3.66e-08M, CRE-bla Fsk inconclusive, A350 fluor 3.35e-08M
COc1ccccc1-c1coc2c(CN3CCN(CCO)CC3)c(O)ccc2c1=O	HSD17B inh 25.1µM, 4-MU autofl 1.29e-06M, HADH2 inh 25.1µM, A350 fluor 1.02e-06M
C[C@@](O)(CNS(=O)(=O)c1ccccc1)c1ccccc1	none
Cn1c(=O)c2c(ncn2CN2CCN(Cn3cnc4c3c(=O)n(C)c(=O)n4C)CC2)n(C)c1=O	none
O=C(CCn1c(=S)[nH]c2cc3c(cc2c1=O)OCO3)NCCN1CCCC1	4-MU autofl inconclusive, A350 fluor inconclusive
Cc1ccc(-c2c3c(=O)n(C)c(=O)n(C)c3cn2Cc2ccccn2)cc1	4-MU autofl 5.41e-08M, CRE-bla Fsk inconclusive, A350 fluor 6.82e-08M
Fc1ccc(Nc2nc(N3CCOCC3)c3ccccc3n2)cc1	4-MU autofl inconclusive, CRE-bla Fsk inconclusive, A350 fluor 1.14e-08M
CCC(=O)c1cc2c(C)cc(=O)oc2c(C)c1O	CRE-bla Fsk 2µM, A350 fluor inconclusive
COc1ccc2[nH]cc(CCNc3ccnc(-c4ccccc4C(F)(F)F)n3)c2c1	none
COc1ccccc1Oc1coc2cc(OC(=O)N3CCOCC3)ccc2c1=O	none
O=C(/C=C/Nc1ccc(F)c(Cl)c1)c1ccco1	HSD17B inh 20µM, 4-MU autofl inconclusive, A350 fluor inconclusive
CCOC(=O)c1sc(NC(=O)CSc2nc3c(cc2C#N)CCC3)c(C#N)c1C	none
O=C(O)CCCCn1ccc(=O)[nH]c1=O	none
CCCCCCn1c(N2CCN(c3cccc(Cl)c3)CC2)nc2c1c(=O)[nH]c(=O)n2C	CRE-bla Fsk inconclusive
COc1ccc(CNc2oc(COc3ccccc3)nc2C#N)cc1	none (no result: 4-MU autofl, CRE-bla Fsk, A350 fluor)
